Screening data from PubChem.
An excerpt weighted towards active compounds, which were near 1.5% of everything screened.
Cardiac RTF inh: cardiac RTF calcium desensitization; AID 493244; IANBD-labeled cardiac RTF, Ca2+ fluorescence; 340,000 tested, 0.12% active; inhibition, % at 7.15 µM;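 active = inhibition above the mean inhibition of all tested compounds plus 3 SD, cut at about 17% in these data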;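 also: assay run at fixed EC70 calcium of 1.6 mM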
RTF Ca sens act: increases calcium sensitivity of human cardiac regulated thin filaments; P19429+P45379; IANBD-labeled TnC RTF fluorescence at EC20 calcium; 0% EC20 calcium, 100% full calcium; activation, % at 7.2 µM; 340,000 tested, 0.24% active;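 active = activation above the mean over all tested compounds plus 3 SD, cut at about 30% in these data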;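 also: rise in fluorescence read as greater calcium sensitivity of cardiac thin filaments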
CRFBP-R2 agonist: CRF-BP/CRF-R2 complex agonism. 350,000 tested, 0.46% active. HEK293 CRF-R2/CRF-BP, calcium dye fluorescence (FLIPR); percent of saturating CRF peptide response. activation, % at 13.2 µM;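 active = activation of at least 50%, plus an integration ratio under a set limit after plate pattern correction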;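 also: plate controls were neutral control wells without compound for no effect and CRF at EC100 for full effect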
IDE act: IDE (human) activation, cell-based; 340,000 tested, 0.073% active; HEK cells, FAbeta-B cleavage, fluorescence polarization; 0% vehicle, 100% cell-free pure enzyme wells; P14735; AID 493087; activation, % at 5.96 µM;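 active = activation above the mean of all tested compounds plus 3 SD, set per screening campaign, cut at about 17% in these data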
IDE inh: inhibitors of human insulin-degrading enzyme in cells. inhibition, % at 5.59 µM. HEK cells, FAbetaB cleavage, fluorescence polarization. P14735. 320,000 tested, 0.41% active;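 active = percent inhibition above the average of all tested compounds plus 3 SD, set per screening campaign, cut at about 16% in these data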;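 also: IDE supplied by intact live HEK cells; FP after avidin binding of uncleaved biotin substrate so inhibition keeps polarization high; 0% = DMSO wells and 100% = 60 µM reference IDE inhibitor Ii1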
TPT1 inh: inhibitors of Candida albicans tRNA 2'-phosphotransferase TPT1; 300,000 tested, 0.81% active; AID 1962; recombinant caTPT1, FP RNA substrate dephosphorylation; inhibition, % at 5 µM;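 active = inhibition above the mean of all tested compounds plus 3 SD, set per screening campaign, cut at about 24% in these data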;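 also: plate controls were DMSO alone for no effect and ferristatin control at 100 nM for full effect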
An asterisk follows results filed as active; i = inactive; / = not tested or not shown; + = active, no number.

SMILES	Cardiac RTF inh	RTF Ca sens act	CRFBP-R2 agonist	IDE act	IDE inh	TPT1 inh
CCCCn1c(=N)c(S(=O)(=O)c2ccc(Br)cc2)cc2c(=O)n3cccc(C)c3nc21	2	3	59*	6	1	0
Cc1ccc(N/C=C(\C#N)S(=O)(=O)c2ccccc2)cc1	-5	3	1	18*	3	-1
O=c1ccc2cc3c4c(c2o1)CCCN4CCC3	-245	129*	20	3	4	-13
CCOC(=O)CN1C=C(c2ccc3ccccc3n2)C(C[N+](=O)[O-])c2ccccc21 (stereo not given)	-61	36*	32	7	-1	-65
O=C(Nc1ccc(Br)cc1Cl)c1ccc2c(=O)n3c(nc2c1)CCC3	-3	-6	101*	5	8	3
CN(Cc1ccccc1)C(=O)CCCn1c(=O)c2cccn2c2cccnc21	4	4	-2	3	0	-1
CCN(CC)CCCNc1ccc2ncn3c4ccc(O)cc4c(=O)c1c23	-340	292*	215*	14	/	/
Cc1cc(NC(=O)COC(=O)C2CC2)ccc1Br	-1	-1	1	3	3	/
Cc1ccc(C2C=C(c3ccccc3)Nc3nc(N4C(=O)CCC4=O)nn32)cc1 (stereo not given)	/	/	81*	/	/	/
CC1CN(C(=O)c2ccc(NS(=O)(=O)c3ccc(C(C)(C)C)cc3)cc2)CC(C)O1 (stereo not given)	-10	-5	57*	0	/	/
CC1CCC2C(=O)N(c3ccc(Cc4ccncc4)cc3)C(=O)C2C1 (stereo not given)	-3	6	6	4	0	-4
CC(NC(=O)CN1CCC(C(N)=O)CC1)c1ccccc1 (stereo not given)	-3	48*	4	3	0	-1
CC1CCN(S(=O)(=O)c2ccc3c(c2)C(Cl)(Cl)C(=O)N3)CC1	/	/	12	/	/	/
CC(=O)c1c(N2CCN(CCO)CC2)nc(=S)n(-c2ccccc2)c1C	-3	5	2	-2	10	-9
CC1CN(C(=O)c2ccc(NS(=O)(=O)c3cccc(Cl)c3)cc2)CC(C)O1 (stereo not given)	-8	-4	-1	3	/	/
COC(=O)c1sccc1NC(=O)c1ccc(C)cc1	-4	-2	-1	7	-3	2
Nc1c(-c2ccsc2)cnc2ncnn12	2	-4	1	-2	1	-3
Cn1c(/N=C(\N)c2ccccc2)nc2ccccc21	/	/	0	/	/	/
O=C(NCC1CCCO1)c1cccc(Oc2ccc([N+](=O)[O-])cc2)c1 (stereo not given)	4	3	0	0	-5	-4
Nc1ccc(-c2c3ccc(=O)cc-3oc3cc(O)ccc23)cc1C(=O)O	i	+	213	47*	17*	-10
O=C(N/N=C/c1ccc(O)c2ncccc12)c1cccc(Br)c1	-2	4	124*	-14	1	2
CC(=O)Nc1ccc(S(=O)(=O)NCCc2ccccn2)cc1	-3	-1	2	18*	1	0
O=[N+]([O-])c1ccc(O)c(Nc2ncnc3ccc(Br)cc23)c1	-1	-6	52*	5	-2	-5
CCOC(=O)c1cn(Cc2ccccc2)c(C(=O)OC(C)(C)C)c1O	-15	-9	62*	7	8	-1
COc1ccc(S(=O)(=O)N2CCCCC2)cc1NC(=O)CSc1ncnc2ccccc12	-5	-5	1	0	11	2
COc1ccc(C2C(C(=O)c3cccs3)=C(O)C(=O)N2c2nnc(C)s2)cc1OC (stereo not given)	-71	80*	21	2	4	-20
Cc1cccc(N2C(=O)C(O)=C(C(=O)c3cccs3)C2c2ccc(F)cc2)n1 (stereo not given)	-2	-6	0	0	4	-1
COc1ccc(OC)c(Nc2nc(-c3sc(NC(=O)c4ccccc4)nc3C)cs2)c1	/	/	/	/	0	36*
Cc1[nH]c2ccccc2c1C(=O)CN1CCCCC1C (stereo not given)	-4	8	74*	6	3	13
Cc1ccc(S(=O)(=O)NCc2ccccn2)c(C)c1C	-6	-11	-3	-1	0	2
